# MPTP block = permeability transition pore inhibition | inhibition, % at 10 µM | isolated mouse mitochondria, Ca2+ swelling absorbance, 30 min | 360,000 tested, 1.4% active;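 active means inhibition of 50% or more, scaled per plate between neutral and stimulator controls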;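 further: 0% = DMSO wells given calcium and 100% = 1 mM EGTA wells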
# Gli-Sufu block = antagonists of Gli-Sufu signaling; Sufu-KO-LIGHT fibroblasts, Gli luciferase reporter luminescence; 340,000 tested, 0.74% active; inhibition, % at 5 µM;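 active means inhibition above about 55%, limit read from the data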;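 further: 0% = DMSO-treated cells and 100% = wells with medium but no cells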
# NR3A LBD binder = modulates the human NR3A ligand-binding domain | 340,000 tested, 2.5% active | NR3A LBD differential scanning fluorimetry, Tm shift; 0% = protein alone, 100% = glycine-bound protein | Tm shift relative to glycine control, % at 25 µM;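 active means melting temperature shift of at least 10% of the positive control shift, at one fixed dose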
# CSC inhib = blocks cancer stem cells; cancer stem cell-like cells viability, luminescence; 300,000 tested, 1.1% active; inhibition, % at 7.5 µM; in the data active means inhibition above about 75%; inconclusive means no clear call, values can overlap the other calls; tested in HMLE shEcad cells
# Mdm2 MdmX PPI = human Mdm2/MdmX binding inhibition; O15151+Q00987; SaOS-2 split-luciferase Mdm2/MdmX complementation, luminescence; inhibition, % at 8 µM; 330,000 tested, 3% active; AID 485346;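 active means inhibition of at least 50% at 8 µM in the primary screen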
# Target sequence (O15151 whole entry, looked up): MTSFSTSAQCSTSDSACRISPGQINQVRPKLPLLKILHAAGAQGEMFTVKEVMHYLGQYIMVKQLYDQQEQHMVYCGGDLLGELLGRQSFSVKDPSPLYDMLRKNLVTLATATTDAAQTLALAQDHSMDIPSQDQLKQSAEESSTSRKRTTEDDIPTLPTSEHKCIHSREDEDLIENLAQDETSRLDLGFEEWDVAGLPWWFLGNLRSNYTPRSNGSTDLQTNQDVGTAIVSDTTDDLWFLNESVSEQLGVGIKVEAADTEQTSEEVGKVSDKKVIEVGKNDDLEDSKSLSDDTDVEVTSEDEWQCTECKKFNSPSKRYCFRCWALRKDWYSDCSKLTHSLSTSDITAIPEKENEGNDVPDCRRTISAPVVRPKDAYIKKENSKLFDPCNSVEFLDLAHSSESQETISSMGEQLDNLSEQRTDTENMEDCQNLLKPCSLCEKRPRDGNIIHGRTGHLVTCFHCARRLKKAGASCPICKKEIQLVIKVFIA
# Target sequence (Q00987 whole entry, looked up): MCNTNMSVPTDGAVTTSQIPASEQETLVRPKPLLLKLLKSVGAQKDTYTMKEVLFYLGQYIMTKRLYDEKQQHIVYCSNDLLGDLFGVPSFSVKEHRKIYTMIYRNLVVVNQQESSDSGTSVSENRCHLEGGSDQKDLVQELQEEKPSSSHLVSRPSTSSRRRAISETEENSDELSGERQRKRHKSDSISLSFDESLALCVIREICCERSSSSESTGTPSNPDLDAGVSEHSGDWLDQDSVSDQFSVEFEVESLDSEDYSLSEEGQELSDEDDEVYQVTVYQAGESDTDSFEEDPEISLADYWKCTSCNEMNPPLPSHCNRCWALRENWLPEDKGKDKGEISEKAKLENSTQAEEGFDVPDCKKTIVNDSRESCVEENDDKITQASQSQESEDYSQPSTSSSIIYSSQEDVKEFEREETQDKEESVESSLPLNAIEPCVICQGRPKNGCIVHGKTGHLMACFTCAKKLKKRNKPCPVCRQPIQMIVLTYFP
# Beta apoptosis = blocks beta cell apoptosis | INS-1E cytokine-induced death, ATP luminescence, 48 h; percent of positive-control rescue, neutral wells zero | protection from apoptosis, % (concentration not given with the values) | 300,000 tested, 0.8% active | AID 435005;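 active means Every replicate reaches about 75%, or at least half do and their mean reaches it too, limit read from the data; inconclusive means At least half of replicates reach the limit but their mean does not; inactive means Under half of replicates reach the limit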;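 further: 0% = cytokine-treated negative control wells and 100% = positive control rescue; higher means more ATP so stronger rescue from cytokine killing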
# Mdm2-MdmX conf = human Mdm2/MdmX binding inhibition, confirmed; shares compounds with Mdm2 MdmX PPI; luminescent assay; inhibition, % at 8 µM; 10,000 tested, 55% active; AID 489028; in the data active means inhibition above about 40%
# FLuc counter = counter-screen for Mdm2/MdmX inhibitors: full-length luciferase | SaOS-2 full-length luciferase counterscreen, luminescence | shares compounds with Mdm2 MdmX PPI | inhibition, % at 8 µM | 6,200 tested, 77% active;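 active means mean inhibition at 8 µM reaching about 37%, which flags the compound as non-specific, limit read from the data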;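 further: p53-null SaOS-2 cells with luciferase driven by a doxycycline-inducible promoter; compound on cells about two nights before reading with doxycycline added after day one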
# Gli-Sufu confirm = Gli-SUFU antagonism confirmation, single concentration; shares compounds with Gli-Sufu block; Sufu-KO-LIGHT cells, Gli luciferase reporter, luminescence; inhibition, % at 5 µM; 2,500 tested, 40% active;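 active means mean inhibition at 5 µM reaching about 45%, limit read from the data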;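 further: plate controls were DMSO-treated cells for no effect and wells lacking cells for full effect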
# Gli cytotox = cytotoxic in Gli-SUFU antagonist counter-screen | shares compounds with Gli-Sufu block | Sufu-KO-LIGHT cells cytotoxicity, ATP luminescence | cytotoxicity, % at 5 µM | 2,500 tested, 32% active | AID 651994;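 active means mean cytotoxicity at 5 µM above about 25%, limit read from the data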;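 further: cells exposed to compound overnight for roughly 16 to 18 hours; plate controls were DMSO wells with cells for no effect and medium without cells for full effect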
# Wnt3a cs = inhibits Wnt3a reporter, counter-screen for Gli-SUFU antagonists. Wnt-LIGHT cells, Wnt3a-driven luciferase reporter, luminescence. inhibition, % at 6.25 µM. shares compounds with Gli-Sufu block. AID 651995. 2,500 tested, 20% active;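 active means mean inhibition above about 25%, limit read from the data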
# MPTP counter = membrane potential counter-screen of mitochondrial pore inhibitors; shares compounds with MPTP block; inhibition, % at 10 µM; 5,000 tested, 78% active; isolated mitochondria, Rhodamine 123 fluorescence; AID 624504; in the data active means inhibition above about 22%;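 further: 0% = DMSO vehicle and 100% = positive control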
# MPTP abs DR = dose response confirmation of mitochondrial permeability transition pore inhibitors. IC50, µM. isolated mitochondria swelling, absorbance. 780 tested, 58% active. shares compounds with MPTP block. AID 651561; in the data active means IC50 below about 20 µM
# MPTP cs DR = MPTP inhibitor counter-screen activity, dose response | isolated mitochondria counterscreen, fluorescence read-out | IC50, µM | AID 651564 | shares compounds with MPTP block | 780 tested, 49% active; in the data active means IC50 below about 80 µM
# Starred values were filed as active, the others as inactive; i = inactive; u = inconclusive; x = no result shown. Shown are actives, neighbours in structure and some others; about 6.6% of the full set was active somewhere.
SMILES,MPTP block,Gli-Sufu block,NR3A LBD binder,CSC inhib,Mdm2 MdmX PPI,Beta apoptosis,Mdm2-MdmX conf,FLuc counter,MPTP counter,others
O=C(Nc1cccc(Cl)c1)Nc1nnc(CSCCOc2ccc(Cl)cc2)s1,92*,22,7,31,99*,139*,90*,23,92*,
NCC12CC3CC(C1)CC(c1ccc(Cl)cc1)(C3)C2,75*,9,-4,1,96*,0,28,x,-13,MPTP abs DR=3.7*;MPTP cs DR=42*
O=C(Nc1ccc(F)cc1)Nc1cc(OCC(F)(F)F)cc(OCC(F)(F)F)c1,97*,21,27*,51,89*,106*,90*,52*,70*,
CO/N=C/C(c1ncc(C(F)(F)F)cc1Cl)S(=O)(=O)c1ccccc1 (centres undefined),2,-2,-2,0,22,2,x,x,x,
Cc1ccc(C)c(OCC(O)CN2CCC(CN3C(=O)c4cccc5cccc(c45)C3=O)CC2)c1 (centres undefined),100*,51,-4,33,60*,67,33,x,92*,Gli-Sufu confirm=33;Gli cytotox=13;Wnt3a cs=28*
CCOc1ccc(-c2csc(/C(C#N)=C\c3ccc(O)c([N+](=O)[O-])c3)n2)cc1,73*,25,8,108*,96*,74,83*,52*,70*,
Cc1ccc(S(=O)(=O)Nc2ccc(Oc3cccnc3)nc2)cc1,5,-6,3,-11,13,-1,x,x,x,
CCOC(=O)N1CCN(S(=O)(=O)c2ccc(C(=O)Nc3nc4ccc(F)cc4s3)cc2)CC1,62*,10,1,34,55*,39,23,x,1,MPTP abs DR=i;MPTP cs DR=6.3*
CC(C)(c1ccccc1)c1ccc(OCC2CO2)cc1 (centres undefined),1,-1,3,-3,7,-3,x,x,x,
CN1CCN(C2=Cc3cc(Cl)ccc3Sc3cc(F)ccc32)CC1,91*,1,1,113*,51*,x,17,x,-13,
CC(C)(C)c1ccc(C(=O)NNC(=O)c2ccc(Cl)cc2)cc1,5,2,1,19,-5,-9,x,x,x,
CCc1ccc(S(=O)(=O)Nc2ccc(-c3ccc4nnc(C)n4n3)cc2)s1,0,7,-3,-1,14,0,x,x,x,
O=C(CSc1nc2ccc(Nc3nc(N4CCOCC4)nc(N4CCOCC4)n3)cc2s1)N1CCOCC1,-1,14,-5,2,33,8,x,x,x,
O=C(Nc1ccc([N+](=O)[O-])cc1)Nc1ccon1,58*,4,-3,x,66*,33,67*,73*,99*,
Cc1ccc(/C=N/NC(=O)c2nnn(-c3nonc3N)c2CN(C)C)s1,0,-15,3,-23,2,5,x,x,x,
Cc1ccc([C@@H]2CC(=O)[C@@H]3CN(S(=O)(=O)c4ccc(C)cc4)[C@H](c4ccc(Cl)cc4)C[C@@H]3N2S(=O)(=O)c2ccc(Cl)cc2)cc1,1,x,x,x,x,x,x,x,x,
CSc1cccc(NC(=O)NCc2cccc(CNC(=O)Nc3cccc(SC)c3)c2)c1,68*,-2,16*,x,56*,x,46*,67*,63*,
CC1CCN(C(=O)CCNS(=O)(=O)c2ccc(Cl)cc2)CC1,-1,3,-2,-8,-14,-2,x,x,x,
COC(=O)C(C(=O)OC)C(CC(=O)c1ccc(C)cc1)c1cc(OC)c(OC)c(OC)c1 (centres undefined),1,6,1,7,-14,-15,x,x,x,
COC(=O)c1ccc(/C=C2/SC(=S)N(CCC(=O)NCCCN3CCOCC3)C2=O)cc1,19,-9,1,x,-7,-5,x,x,x,
COC(=O)C1(C(=O)OC)c2ccccc2N(S(=O)(=O)c2ccc(C)cc2)C1CC(C)=O (centres undefined),4,x,x,x,x,x,x,x,x,
CCOC(=O)c1ccc2nc(Nc3nc4ccc(F)cc4s3)sc2c1,101*,16,28*,56,82*,-5,60*,11,7,MPTP abs DR=5*;MPTP cs DR=<2.5*
COc1ccc2cc1Oc1ccc(cc1)C[C@H]1c3c(cc(OC)c4c3Oc3c(ccc5c3[C@H](C2)N(C)CC5)O4)CCN1C,90*,14,-14,105*,100*,122*,42*,11,-18,
O=C(NCCN1CCOCC1)C1CCN(S(=O)(=O)N2CCCC2)CC1,-1,2,-2,-10,-18,2,x,x,x,
CC(=O)c1ccc(N2CCC(c3cc(-c4ccc(Cl)cc4Cl)n[nH]3)CC2)c([N+](=O)[O-])c1,74*,12,9,118*,52*,20,37,x,68*,
SMILES,MPTP block,Gli-Sufu block,NR3A LBD binder,CSC inhib,Mdm2 MdmX PPI,Beta apoptosis,Mdm2-MdmX conf,FLuc counter,MPTP counter,others
CCCCCOc1ccc(Br)cc1/C(C)=N/NC1=NCCN1,93*,38,2,-3,86*,45,67*,63*,24*,
Cc1ccc(C(=O)NCCCNC(=O)COc2ccc(Cl)cc2)cn1,-1,-11,-1,x,-20,1,x,x,x,
COC(=O)c1cccc(NC(=O)Nc2ccc(Cl)c(Cl)c2)c1,98*,-55,43*,97*,80*,82*,80*,40*,70*,
Cc1cc(C)nc(SCC(=O)NNS(=O)(=O)c2ccc(C#N)cc2)n1,-2,-3,1,x,12,x,x,x,x,
CC(OC(=O)[C@@H](NS(=O)(=O)c1ccccc1)C(C)C)C(=O)c1c(N)n(C)c(=O)n(C)c1=O (some centres undefined),-1,x,x,x,x,x,x,x,x,
Cc1ccc(OCC(=O)NNC(=O)Nc2ccc(Cl)cc2)c(Br)c1,12,4,-2,9,16,-6,x,x,x,
COc1cc(OC)cc(C(=O)NC(=S)N(Cc2ccccc2)C(C)C)c1,0,10,-2,14,32,15,x,x,x,
CCCCCCCCNC(C)C(O)c1ccc(SC(C)C)cc1 (centres undefined),86*,22,2,102*,95*,117*,15,x,11,
